# Reference: ChEMBL document CHEMBL3988442, “University of Dundee, Small-Polar-MMV Screening Library” (2021)
# The whole screen tested about 48,000 compounds, of which about 13,000 (27%) showed an effect of 50% or more. The list shows a part of the results.
# Tested on: Wolbachia pipientis
# Test: Anti-Wolbachia Cell-Based Screen
# Type: functional
# Parameters: scale not given: in the data most compounds retested in dose-response had high values
# Conditions: 5 µM
row,Structure (SMILES),Percent Effect
1,CCS(=O)(=O)CCSc1ccc(Br)cc1,61.96%
2,O=C1N(c2cccc(F)c2)Cc2nc(=O)[nH]n21,-10.2%
3,CC(C)C(=O)N1CCN(CCOc2cccc(C#N)c2)CC1,22.03%
4,CC1CN(C(=O)c2nccnc2N)c2ccc(F)cc2O1 (configuration not stated),-7.593%
5,Cc1cnc(N2CCC3(CC2)CC3CN(C)Cc2cccnc2)nc1.O=C(O)C(F)(F)F.O=C(O)C(F)(F)F (configuration not stated),2.289%
6,Cl.Cl.c1ccc2c(c1)C(NC1CCCC1)CC21CCNCC1 (configuration not stated),102.9%
7,Cc1ccc(C(=O)NS(=O)(=O)c2ccccc2C)c(=O)[nH]1,-8.925%
8,O=c1cc(CNCc2ccc3c(c2)OCO3)nc2ccccn12,121%
9,CN(C)C(=O)C1SCCc2ccccc21 (configuration not stated),-15.52%
10,OC1(CN2CCOC(Cn3cccn3)C2)CCCCC1 (configuration not stated),99.61%
11,COc1nc2c(cc1C(=O)N1CCCOC(CN3CCCC3)C1)CCC2 (configuration not stated),-1.335%
12,CC(=O)N(C)CC(=O)NCC1(c2c(F)cccc2F)CCCC1,20.23%
13,COCC1CC2(CCN(C(=O)c3cccn3C)CC2)CN1C(C)C (configuration not stated),-8.006%
14,O=C(O)C(F)(F)F.c1ccc(N2CCOC3(CCCN(c4ncccn4)C3)C2)nc1 (configuration not stated),84.77%
15,Cc1cc(NC(=O)CN2CCn3c(nnc3C(C)C)C2)no1,1.243%
16,CC(C)OCc1cccc(NC(=O)N2CCCC(CCC(N)=O)C2)c1 (configuration not stated),-9.131%
17,Cc1cccc(NC2CCN(C(=O)Nc3cn[nH]c3)CC2)n1,110.2%
18,CC(C)C1CN(C(=O)c2ccc(C(N)=O)cc2)CCS1 (configuration not stated),0.1325%
19,Cc1ccc(N2CCCC3(CCN(C(=O)NC4CCCC4)C3)C2)nn1 (configuration not stated),1.477%
20,CN1N=C(C(=O)N2CCN(c3ncccc3Cl)CC2)CCC1=O,-3.997%
21,O=S1(=O)NC2(CCCN(Cc3ccc(F)cc3)C2)COc2ccccc21 (configuration not stated),98.49%
22,Cc1cc(-n2cncn2)ccc1C(=O)Nc1ccc(N2CCCC2)cn1,-10.21%

row,Structure (SMILES),Percent Effect
1,COCCc1noc(CN2CCCCC2Cn2cc(C)cn2)n1 (configuration not stated),4.505%
2,Cn1cc(CN2CC[C@@H](NS(C)(=O)=O)[C@@H]2Cc2cccnc2)cn1.O=C(O)C(F)(F)F.O=C(O)C(F)(F)F,0.0713%
3,Cc1ccccc1C(C)NC(=O)c1ccc(=O)n(C)c1 (configuration not stated),28.6%
4,COc1ccc(C(=O)Nc2cccc(C(N)=O)c2)c(OC)n1,132%
5,CN(CCO)C(=O)Nc1ccn(-c2cccc(C(F)(F)F)c2)n1,-1.058%
6,N#Cc1ccnc(N2CCN(C(=O)NC3CCS(=O)(=O)C3)CC2)c1 (configuration not stated),5.841%
7,CCNc1ccnc(-c2ccnc3c2ccn3C)n1,5.655%
8,O=C(CC1CCN(CCN2CCCCC2)CC1)N1CCOCC1,-17.01%
9,CCOCc1nc(-c2ccc(F)cc2Cl)n(C)n1,104.7%
10,O[C@H]1CC[C@@H](Cc2cc(-c3ccccn3)on2)O[C@@H]1CNCC1CC1,8.949%
11,COc1ccccc1C(C#N)NC(=O)c1cccc2c1oc(=O)n2C (configuration not stated),-5.303%
12,CN(CCNC(=O)Nc1nccs1)Cc1ccc(F)cc1,98.5%
13,Cc1ccnc(N2CCCC(c3noc(C(C)C)n3)C2)n1 (configuration not stated),19.69%
14,CCN(Cc1c(F)cccc1F)Cn1nc(C)c2c(C)onc2c1=O,127.8%
15,CCCS(=O)(=O)N1CC[C@@H]2[C@@H]1CC(=O)N2Cc1csc(C)n1,71.41%
16,COCC1CC2(CCN(C(=O)c3ccc(F)cc3C)CC2)CO1 (configuration not stated),14.78%
17,CCN(Cc1c(F)cccc1Cl)c1cc(C2CCNCC2)nc(C)n1,117.3%
18,CC(C)C(C)N(C(=O)c1cc2c([nH]c1=O)CCCC2=O)C1CC1 (configuration not stated),-5.669%
19,CC(O)CN1CCC(=O)N(Cc2ccccc2)Cc2ccccc21 (configuration not stated),125.3%
20,O=C(Cc1ccsc1)N1CCn2cc(CN3CCCC3)nc2C1,-4.915%
21,CCC(=O)NC1CCCN(C(=O)c2ccc(OCC3CC3)nc2)C1 (configuration not stated),-1.285%
22,O=c1cc(N2CCOCC2)cnn1CCc1ccc(F)cc1,-9.338%

row,Structure (SMILES),Percent Effect
1,CC(=O)NCCOc1cccc(Br)c1,0.6269%
2,CC(C)N1CCC(CC(=O)NCCc2cc(O)ncn2)CC1,-16.23%
3,COc1ccc(-c2nccn2CCN2CCCCC2)c(OC)c1OC,-1.363%
4,Cc1ccc(N2CCc3ncnc(C)c3CC2)nn1,98.11%
5,CCOCC1CN(S(=O)(=O)c2ccccc2)Cc2nccn2C1 (configuration not stated),89.2%
6,CC(=O)N1CCO[C@@H]2CN(S(=O)(=O)c3cccnc3)C[C@@H]2C1.O=C(O)C(F)(F)F,105.8%
7,O=C(NCc1ccncc1)c1ccc(Cl)cc1F,1.231%
8,CC(C)n1nc(CN(C)C)c2c1CN(CC1CC1)CC2.O=C(O)C(F)(F)F.O=C(O)C(F)(F)F,-1.133%
9,CC(=O)Nc1ccc(CC(=O)N2CC(S(=O)(=O)C3CCCCC3)C2)cc1,1.653%
10,Cn1ccnc1CN1C(=O)CO[C@H]2CN(CCCc3ccccc3)C[C@H]21,-23.58%
11,CC1CCCN1Cc1cccc(C(=O)Nc2ccc3[nH]c(=O)oc3c2)c1 (configuration not stated),1.459%
12,Cc1cccc(CN2CCN(C(=O)[C@@H]3CSCN3C)CC2)c1,0.2793%
13,CN(C)C(=O)N1CCC(C2C(=O)Nc3ccccc32)CC1 (configuration not stated),-38.16%
14,N#Cc1cccc(CN2CCCC2c2ccc[nH]2)c1 (configuration not stated),7.816%
15,CCN(CC)C(=O)CN1CCCC1c1nc(C)c2c(n1)N(C)C(=O)CC2 (configuration not stated),125.7%
16,COC(=O)c1c(Cl)c(C)nc2onc(C)c12,101.9%
17,Cn1c(CCCNC(=O)Nc2cn[nH]c2)nc2ccccc21,-21.13%
18,CCOC(=O)C1CCN(C(=O)CN2CCCC2Cc2ccccc2)CC1 (configuration not stated),-0.766%
19,c1cnc2c(-c3nccn3C[C@@H]3CCCN4CCCC[C@H]34)cccc2c1,5.22%
20,CNC(=O)c1cc(NC(=O)NCC2CCS(=O)(=O)C2)ccc1OC (configuration not stated),-3.737%
21,Cc1noc(C)c1C(=O)NCc1ccc(N2CCOC(C)C2)nc1 (configuration not stated),6.815%
22,O=C(NCCc1ccsc1)c1ccoc1,7.959%

row,Structure (SMILES),Percent Effect
1,COc1ccc(CC(=O)NC(CC(=O)O)c2ccc(F)cc2)cc1OC (configuration not stated),11.02%
2,O=C(Cn1cccnc1=O)NC(Cc1ccsc1)c1nccs1 (configuration not stated),149.8%
3,CCN(CC)Cc1cnc2n1CCN(C1CCOC1)CC2 (configuration not stated),-1.376%
4,O=C1CN(S(=O)(=O)CC(F)(F)F)CC(O)CN1CCCc1ccccc1 (configuration not stated),73.93%
5,CS(=O)(=O)N1CCC(Oc2ccc(C(=O)NCC3CCC3)cc2Cl)CC1,-2.678%
6,O=C(O)C(F)(F)F.O=C(O)C(F)(F)F.O=C(c1ccncc1)N1CCN2C[C@H](Oc3cccc(F)c3)C[C@H]2C1,3.231%
7,CCS(=O)(=O)N1CCCC2(COCCN(c3nnc(C)o3)C2)C1.O=C(O)C(F)(F)F (configuration not stated),-4.041%
8,CC(C)OC(=O)c1ccc(Cl)c(NC(=O)NCCN2CCOCC2)c1,-2.134%
9,Cc1cnc(NC2CCc3c(ccc(=O)n3CC3CC3)C2)nc1 (configuration not stated),-5.786%
10,Cc1[nH]ncc1CCCNC(=O)Nc1ccc2c(c1)OC1(CCCC1)O2,-12.99%
11,CCC(C(=O)NCc1ccncc1)N(c1cccc(Cl)c1)S(C)(=O)=O (configuration not stated),-1.901%
12,Cn1c(CCNC(=O)Nc2cn[nH]c2)nc2ccc(F)cc21,-27.77%
13,CC1CCN(C(=O)c2cccc3ncccc23)CC1,-1.834%
14,CCS(=O)(=O)N1Cc2nccn2CC(COc2cccnc2)C1 (configuration not stated),-25.66%
15,CCN(Cc1cnc(NCc2ccccc2)nc1)C1CCS(=O)(=O)C1 (configuration not stated),-2.242%
16,O=C(C1CC1)N1CCc2c(ncnc2NCCc2nc3c(s2)CCC3)C1,7.369%
17,Cc1noc(C)c1CN1CCN(Cc2nccn2C)C(C)C1 (configuration not stated),-9.694%
18,Cn1nc(Cn2cccn2)c2c1CN(C1CCOC1)C2.O=C(O)C(F)(F)F (configuration not stated),-10.84%
19,CC(C)c1nc(C2CCCN2CCS(C)(=O)=O)no1 (configuration not stated),108.9%
20,CC(C)c1nn(C)c(N2CCOCC2)c1CNC(C)c1cccs1 (configuration not stated),1.351%
21,CCc1noc(CN(Cc2ccc3c(c2)OCO3)C2CCCC2)n1,130.5%
22,O=C(c1cccnc1)N1C[C@@H]2OCC(=O)N(Cc3cccnc3)[C@@H]2C1,-21.42%

row,Structure (SMILES),Percent Effect
1,O=S(=O)(NCc1cc2n(n1)CCNC2)c1ccc(OC(F)(F)F)cc1,12.96%
2,CN(C)CCN1CCO[C@H]2CN(C(=O)C3CCOCC3)C[C@H]21,-13.47%
3,O=C(CN1CCCNC1=O)Nc1ccccc1C(=O)C1CCCC1,8.695%
4,CCn1cc(NC(=O)NCC(C)O)cn1 (configuration not stated),-13.78%
5,CCCc1cc(C(=O)N2C[C@H](O)[C@@H](N3CCCC3)C2)ccn1,-25.18%
6,CS(=O)(=O)c1cc(Cl)cnc1C1CCCN(C(=O)C2CCOCC2)C1 (configuration not stated),120.4%
7,Cc1cccc(CN2C[C@@H]3CN(C4CCOCC4)C[C@@H]3C2=O)c1.O=C(O)C(F)(F)F,2.907%
8,O=C(c1cccc2c1OCCO2)N1CCCCC1Cn1cccn1 (configuration not stated),4.366%
9,Cc1ccc(-c2ncc(CN3CCN(C(=O)N(C)C)CC3)s2)o1,25.76%
10,Cc1nc(C)n(CC2CCCN(CCCOc3ccccc3)C2)n1 (configuration not stated),-19.22%
11,CN(C)CCN(Cc1ccccc1)C(=O)C1=NNC(=O)CC1,-7.83%
12,COc1ccc(N2CCN(Cc3noc(CC(C)C)n3)C(C)C2=O)cc1 (configuration not stated),87.05%
13,O=C1CC(c2ccc(F)c(F)c2)c2snc(C(=O)O)c2N1 (configuration not stated),8.498%
14,Cc1cc(N2CCC(N(C)C(=O)c3ccccc3)CC2)nc(C)n1,-0.5132%
15,CC(C)CCN1C2(CCN(C(=O)C3(C)CC3)C2)c2ccccc2S1(=O)=O (configuration not stated),92.1%
16,O=S(=O)(N1CCCC1)N(Cc1ccccc1)CC1CCCO1 (configuration not stated),124.5%
17,COc1ccc([C@@H]2NC(=O)N[C@H]3OCCC[C@H]32)cc1,92.15%
18,CC(C)(NC(=O)C1CCCN(C2CCCC2)C1)c1nnc(N)s1 (configuration not stated),-3.514%
19,CCc1cnc(N2C[C@@H]3[C@@H](C(=O)NC(C)C)CCS(=O)(=O)[C@@H]3C2)nc1,-2.445%
